{"source": "PubChem BioAssay AID2242", "about": "(National Center for Advancing Translational Sciences (NCATS), 2010)", "note": "About 720 (0.36%) of roughly 200,000 compounds were called active. Another 8% or so got no clear call; they are omitted. The list shows a part of the results. A number with no mark means an inactive call. The call rests on the fitted dose curve; in most records, active means well fitted activation curve with a large enough effect; inconclusive means small, poorly fitted or top-dose-only effect, or effect the other way, or another doubt; inactive means flat fitted curve, though single readings scatter. Potency means the concentration at half of the fitted maximal effect."}
{"molecular_target": "Lysosomal alpha-glucosidase (Homo sapiens) (UniProt P10253)", "assay": "qHTS Assay for Activators of Human alpha-Glucosidase as a Potential Chaperone Treatment of Pompe Disease; further: nearly all actives have a fitted effect of over 80% in size;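 on activity change, positive = activation: 0% = no enzyme basal signal and 100% = uninhibited enzyme activity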", "conditions": "purified enzyme, 4-MU-alpha-glucoside fluorescence, 20 min; series mostly up to 76.9 µM; activity change, positive = activation: at the top concentration", "procedure,_shortened": "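Compounds titrated up to 77 uM against 4 nM enzyme and 400 uM methylumbelliferyl substrate at room temperature, 20 min, pH 5.0. Basic stop, then 4-methylumbelliferone fluorescence (365/440 nm) normalized to no-enzyme and enzyme controls; Hill-equation AC50.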", "units": {"activity change, positive = activation": "%"}}
{"smiles": "CCc1c(C)c2cc(Cl)c(O)c(CN3CCCCC3)c2oc1=O", "Potency": "31.6 µM (active)"}
{"smiles": "COP(=O)(OC)c1nc(-c2cccc3ccccc23)oc1NCc1ccccc1", "Potency": "35.5 µM (active)"}
{"smiles": "CCOC(=O)c1cc2c(=O)n3ccccc3nc2n(CCOC)c1=NC(=O)C(C)(C)C", "Potency": "35.5 µM (active)"}
{"smiles": "COC(=O)C1=CN(CC2CCCO2)C=C(C(=O)OC)C1c1ccccc1C(F)(F)F", "note": "(stereo not drawn)", "Potency": "25.1 µM (active)"}
{"smiles": "Cc1cc(=O)oc2cc(OCc3ccc(C(=O)N4CCN(c5ccccc5)CC4)cc3)ccc12", "Potency": "39.8 µM (active)"}
{"smiles": "COCCn1c(N)c(S(=O)(=O)c2cccs2)c2nc3ccccc3nc21", "Potency": "35.5 µM (active)"}
{"smiles": "COc1ccc2cc3cc(C(=O)NC(C)C)oc3nc2c1", "Potency": "28.2 µM (active)"}
{"smiles": "Cc1ccc2nc(-c3ccc(NS(=O)(=O)c4ccc(F)c(F)c4)cc3)sc2c1", "Potency": "3.55 µM (active)"}
{"smiles": "Fc1ccc(CSc2nnc(-c3cc4c(s3)-c3ccccc3CC4)o2)cc1", "Potency": "28.2 µM (active)"}
{"smiles": "COc1ccc2cc3cc(C(=O)NCC4CCCO4)oc3nc2c1", "note": "(stereo not drawn)", "Potency": "35.5 µM (active)"}
{"smiles": "C=CCNc1nc(N)c(C(=C(C#N)C#N)c2ccccc2)s1", "Potency": "35.5 µM (active)"}
{"smiles": "CCCCc1cc(=O)oc2c(CN(C)C)c(O)ccc12", "Potency": "35.5 µM (active)"}
{"smiles": "O=Cc1cn(-c2ccccc2)nc1-c1cc2cc(O)ccc2oc1=O", "Potency": "35.5 µM (active)"}
{"smiles": "CCCCCn1c(=NC(C)=O)c(C#N)cc2c(=O)n3ccccc3nc21", "Potency": "35.5 µM (active)"}
{"smiles": "COC(=O)Cc1c(C)c2cc(Cl)c(OC(=O)c3ccco3)cc2oc1=O", "Potency": "28.2 µM (active)"}
{"smiles": "CCc1cc(=O)oc2c(C)c(O)c(CN(C)C)cc12", "Potency": "35.5 µM (active)"}
{"smiles": "CCOC(=O)CC1C(=O)NCCN1C(=O)c1cc2c(=O)n3ccccc3nc2s1", "note": "(stereo not drawn)", "Potency": "35.5 µM (active)"}
{"smiles": "COc1ccc2cc3cc(C(=O)NCCN4CCc5ccccc5C4)oc3nc2c1", "Potency": "35.5 µM (active)"}
{"smiles": "CCCCc1cc(=O)oc2c(CN(C)C)c(O)c(Cl)cc12", "Potency": "35.5 µM (active)"}
{"smiles": "O=C(c1ccco1)N1CCN(C/C=C/c2ccccc2)CC1", "Potency": "17.8 µM (active)"}
{"smiles": "COc1ccc(-n2c(N)c(C(=O)NCC3CCCO3)c3nc4ccccc4nc32)c(OC)c1", "note": "(stereo not drawn)", "Potency": "31.6 µM (active)"}
{"smiles": "CN1CCc2c(sc3c2C(=O)NC(c2ccco2)N3)C1", "note": "(stereo not drawn)", "Potency": "31.6 µM (active)"}
{"smiles": "CCCc1cc(=O)oc2c(CN3CCOCC3)c(O)ccc12", "Potency": "31.6 µM (active)"}
{"smiles": "NC(=O)c1cc2ccc(O)cc2oc1=NCc1ccccc1", "Potency": "35.5 µM (active)"}
{"smiles": "c1ccc(CCNc2ccnc3cc4ccccc4cc23)cc1", "Potency": "22.4 µM (active)"}
{"smiles": "CCC(=O)Oc1ccc2c(C)c(Cl)c(=O)oc2c1", "Potency": "35.5 µM (active)"}
{"smiles": "CCNc1nc2nc3ccc(C)cn3c(=O)c2cc1C(=O)NCC1CCCO1", "note": "(stereo not drawn)", "Potency": "35.5 µM (active)"}
{"smiles": "Cc1cc(NCCCn2ccnc2)n2c(nc3ccccc32)c1C#N", "Potency": "35.5 µM (active)"}
{"smiles": "COc1ccc(OC)c(C=Nc2ccccc2-c2nc3ccccc3[nH]2)c1", "Potency": "28.2 µM (active)"}
{"smiles": "CC(=O)Oc1ccc2c(C)cc(=O)oc2c1", "Potency": "35.5 µM (active)"}
{"smiles": "C=CCn1c(N)c(C(=O)OC(C)(C)C)c2nc3ccccc3nc21", "Potency": "35.5 µM (active)"}
{"smiles": "CCn1c(=N)c(C(=O)NCCCOC)cc2c(=O)n3cccc(C)c3nc21", "Potency": "28.2 µM (active)"}
{"smiles": "COC(=O)c1ccc2c(=O)n(CCCCCC(=O)O)c(=O)[nH]c2c1", "Potency": "31.6 µM (active)"}
{"smiles": "COC(=O)C1=C(C)NC2=C(C(=O)CCC2)C1c1cccc(C)n1", "note": "(stereo not drawn)", "Potency": "28.2 µM (active)"}
{"smiles": "N#Cc1cc2c(=O)n3ccccc3nc2n(-c2ccccc2Cl)c1=O", "Potency": "35.5 µM (active)"}
{"smiles": "CCOc1ccccc1N=c1oc2cc(O)ccc2cc1C(=O)NCC1CCCO1", "note": "(stereo not drawn)", "Potency": "31.6 µM (active)"}
{"smiles": "O=c1cccc2n1Cc1cc3ccccc3nc1-2", "Potency": "35.5 µM (active)"}
{"smiles": "COC(=O)C1=CNC=C(C(=O)OC)C1c1ccccc1Cl", "Potency": "31.6 µM (active)"}
{"smiles": "CCOc1ccc(CN2CCN(Cc3[nH]c4ccc(OC)cc4c3C)CC2CCO)cc1", "note": "(stereo not drawn)", "activity change, positive = activation": "4.1e-05"}
{"smiles": "CCC(=O)N1N=C(c2ccc(NS(=O)(=O)CC)cc2)CC1c1ccc(C)cc1", "note": "(stereo not drawn)", "Potency": "35.5 µM (active)"}
{"smiles": "Cc1c(-c2cccc(NC(=O)c3ccco3)c2)nc2ncccn12", "Potency": "35.5 µM (active)"}
{"smiles": "c1ccc2c(N3CCOCC3)nc(N3CCOCC3)nc2c1", "Potency": "28.2 µM (active)"}
{"smiles": "Cc1ccc(N2N=C(c3ccc(F)cc3)CC2c2ccco2)cc1", "note": "(stereo not drawn)", "Potency": "28.2 µM (active)"}
{"smiles": "COCCn1c(=O)[nH]c2cc(C(=O)NCc3cccnc3)ccc2c1=O", "Potency": "35.5 µM (active)"}
{"smiles": "CCCCCn1c(N)c(C#N)c2nc3ccccc3nc21", "Potency": "35.5 µM (active)"}
{"smiles": "Cn1c(C(=O)NCc2ccccn2)cc2c(=O)n3ccccc3nc21", "Potency": "28.2 µM (active)"}
{"smiles": "Nc1c(C(=O)NCC2CCCO2)c2nc3ccccc3nc2n1-c1ccccc1", "note": "(stereo not drawn)", "Potency": "35.5 µM (active)"}
{"smiles": "Fc1ccc(-n2c(-c3cccs3)nc3nc4ccccc4nc32)cc1", "Potency": "3.55 µM (active)"}
